We go through 57 sequences from the supplement of paper PMC11417369.

± gives the standard deviation of the averaged measurements. Over roughly 25,000 sequences, “ln(normalized median fluorescence intensity)” has its median near 10; the highest 2% begin near 12. What follows is part of a selection rich in the highest values, with near analogues and random picks from the rest.

The subject of this assay is PfAP2-G AP2 domain (GST-tagged). Briefly: gcPBM binding intensity (ln(normalized median fluorescence intensity)); higher = stronger DNA binding. Put shortly:
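After 1 h on an Agilent 4 × 180k array of primer-extended double-stranded 36-bp intergenic genomic probes and negative controls, bound GST-tagged P. falciparum DNA-binding domains were detected with Alexa488 anti-GST antibody and scanned at 488 nm. The domains had been expressed in E. coli, and binding took place in 1× PBS with 1% milk, 0.2 mg/ml BSA, 0.5% salmon testes DNA and 0.03% Triton X-100. Binding intensity is the highest Masliner-normalised natural-log median intensity across replicate spots of either probe orientation.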
On to “CTTTGGTTATAACACACATGCACACGTAAATAAATA [TGCATGCA_site976]”, for which the “gcPBM binding intensity (ln)” value was 10.5 ± 0.25. Consider “TAGTAACTTGTATTCACACAAATTATATTATATTAC [CACACA_site5041]”, for which the “gcPBM binding intensity (ln)” value was determined as 9.965 ± 0.021. Take “ACGTATGTATATTACACACATACATATTATTCACTA [CACACA_site204]”: the “gcPBM binding intensity (ln)” value was found to be 10.1 ± 0.16. As for “AGTATGTAAATGTGCCATATATATATTAAATACATA [CACACA_negctrl_site14]”, the “gcPBM binding intensity (ln)” value is 10.1 ± 0.23.

Regarding “AACATATACACGAACACACACACATATAAATAAATA [CACACA_site6380]”, the “gcPBM binding intensity (ln)” value was 10.3 ± 0.37. Consider “ATAAAGTATATTATATGTACATATATATATTATATA [XGTACX_site1345]”, for which the “gcPBM binding intensity (ln)” value turned out to be 11.1 ± 0.52. As for “TTTTTTTTAGTATGAACACACATATATATTATAAAA [CACACA_site2935]”, the figure is 10.1 ± 0.25; as for “ATAAGAAAAAGACACACACACAAAAAAAAAAAAAAA [CACACA_site2828]”, 9.95 ± 0.49. As to “AAGATAAAATTATGTAGTACAAAAAAAAATAAAAAA [XGTACX_site139]”, the “gcPBM binding intensity (ln)” value came out at 11.7 ± 0.91. Take “AAAGATAAAATATTATGTACATATATATATATATAT [XGTACX_site5079]”: the “gcPBM binding intensity (ln)” value worked out at 11.1 ± 0.56. For “AATAATTATAAAAAATGTACAAAAAAAAAAAAAAAA [XGTACX_site3681]”, the “gcPBM binding intensity (ln)” value is 10.5 ± 0.83. For “CGCATGTATTTTGTGTGTACTAATTATAATCAACTT [XGTACX_site4709]”, the “gcPBM binding intensity (ln)” value was determined as 11.4 ± 0.83. As for “TTTTTTATGAGGTGGTGTACTTTTTTTTTTTTCTTT [XGTACX_site8550]”, the figure is 11.7 ± 0.97. Then “AAAAGTGTATGTAGGTGTACTTTTTATTTCTTCTTT [XGTACX_site8819]”, with 11.6 ± 0.98; and “TATGAGGAAACGTGGTGTACTTTTTTTTAATAAAAA [XGTACX_site1351]”, with 11.6 ± 0.93; and “ATATATATAATTTGTACACACAAATATGCATATATA [CACACA_site3432]”, with 11.3 ± 0.98. As for “TATATGCATAATAACTGTACACAAATTGGGGTTGAT [XGTACX_site459]”, the “gcPBM binding intensity (ln)” value is 11.6 ± 0.63.

On to “ATATATATATAATTTGTACACACAAATATGCATATA [CACACA_site9136]”, for which the “gcPBM binding intensity (ln)” value was 11.3 ± 0.88.

For “TATGTGCATATAAACTCACACATTGTATATTACATG [CACACA_site6106]”, the “gcPBM binding intensity (ln)” value was 10.14 ± 0.035. As for “ATATATACGTATGAATGTATATTTGTTTGATTTTTT [CACACA_negctrl_site835]”, the “gcPBM binding intensity (ln)” value was 9.88 ± 0.12.

For the sequence “AATGATTGATTTTATTGTACGTACTCGGAATATGGT [XGTACX_site4976]”, the “gcPBM binding intensity (ln)” value is 11.8 ± 1. Consider “ATTGTTTATATTGATTGTACTCATTTTTTTTTTATT [XGTACX_site1946]”, for which the “gcPBM binding intensity (ln)” value is 11.5 ± 0.99. Take “TATATATATACATATTGTACATATTACATGCTATTA [XGTACX_site1184]”: the “gcPBM binding intensity (ln)” value was found to be 10.9 ± 0.64. Then “ATATAAATATGACACACACACAAAAAAAATAAAGAC [CACACA_site6208]”, with 10.3 ± 0.2; and “TTTTTTTTTTTTTAAACATGCATAATAAATATAATA [TGCATGCA_site265]”, with 9.81 ± 0.35; and “ATTATATAATTTAATCGTACACAAATATTTGTTAGT [XGTACX_site5913]”, with 11.3 ± 0.8. Then “TGAAATTTATAATAGTGTACAAAGAAAAAAAAAAAA [XGTACX_site4965]”, with 11 ± 0.78. Then “ATATATATATATATATGTACGTAAACAAAAATTTAT [XGTACX_site6780]”, with 11.4 ± 0.91; and “TTTCGTAAACAAATTTGTACGTACAAATTTATAAAT [XGTACX_site8175]”, with 11.7 ± 1.1. For the sequence “CATATATATTTTATTTGTACGTATAAAAAAACAAAA [XGTACX_site4253]”, the “gcPBM binding intensity (ln)” value is 11.5 ± 1.1. Then “ACCTATTTATAATAGTGTACGTACAAATTTGTTTAC [XGTACX_site8176]”, with 11.7 ± 0.89. For “TATATATAAGCGTGTACACATTCTGAGTGTTGTATA [CACACA_site4502]”, the “gcPBM binding intensity (ln)” value turned out to be 11.7 ± 1.1. As for “TAATGGTGTTCATGTGGTACACTTTATAAATTGGCA [XGTACX_site729]”, the figure is 11.7 ± 1.1. Consider “AAAAAAAAAAAAAGGTGTACAAGTATAATTACATAA [XGTACX_site534]”, for which the “gcPBM binding intensity (ln)” value amounted to 11.5 ± 0.95. “TAAACATTCTTATATAGTACCCATATTAAAATATAC [XGTACX_site8014]”: the “gcPBM binding intensity (ln)” value came out at 10.8 ± 0.58.

For the sequence “TTTTCTTTTTTCTGTTGTACTAAAAATAATTTTGTA [XGTACX_site5171]”, the “gcPBM binding intensity (ln)” value was 11.3 ± 0.87. Then “ATACAGATAGGATGCACACATAATTCAAATACAATA [CACACA_site4531]”, with 10.2 ± 0.13.

“ATATGAAATATATGTAGTACACATAATTAAAAGTAG [XGTACX_site6490]”: the “gcPBM binding intensity (ln)” value was 11.7 ± 0.86. Then “TAAAAGTTCACCTGTACACACATATAAATATGTACA [CACACA_site6901]”, with 11.7 ± 0.85.

With “TCTTACTAATTTATGGGGACTTATCACCTATTCAGT [CACACA_negctrl_site652]”, the “gcPBM binding intensity (ln)” value amounted to 10.5 ± 0.23. Then “ATATATATATAGTGTTGTACATTTAAAAATAATATA [XGTACX_site2627]”, with 11.2 ± 0.78. For the sequence “ATAATTTCAATATTTAATATCATATATATATATTTT [GTGCAC_negctrl_site713]”, the “gcPBM binding intensity (ln)” value turned out to be 9.56 ± 0.13. Then “TATATATATATTATATGTACACAAGGAAATATGCAT [XGTACX_site5637]”, with 11.5 ± 0.75; and “TTTTTTTTTTTTGGTAGTACATAAATATTTTATGGA [XGTACX_site6851]”, with 12 ± 1.7. As to “ATGTATATATTTTTATGTACATATTTTTAATTTATA [XGTACX_site2982]”, the “gcPBM binding intensity (ln)” value worked out at 11.4 ± 0.87. As for “TTTTTTTTTTCTTTTTTTTATTATATTAACGGAATT [GTGCAC_negctrl_site104]”, the figure is 9.82 ± 0.17; as for “TATTTTGAAAATAAAAGTACAAATTTTATATTTAAA [XGTACX_site3238]”, 11.1 ± 0.83; as for “AATATATTTATATAGTGTACATTTTTTATATATGTA [XGTACX_site8142]”, 11.3 ± 0.78. Then “TCCTTTCTTTTTTAAACATGCATATGTAATATAAAT [TGCATGCA_site979]”, with 10 ± 0.26; and “ATTATATATATCAGGTGTACGTAAAAAAAATGGACG [XGTACX_site1028]”, with 11.9 ± 0.81. For “AAATAAAAGTTCACCTGTACACACATATATATATGT [XGTACX_site3513]”, the “gcPBM binding intensity (ln)” value was 11.5 ± 0.66. “TTATATATTTTTATGTGTACTTATATATATATATAT [XGTACX_site6211]”: the “gcPBM binding intensity (ln)” value is 11.7 ± 1.1. As for “TATATATAAAAAAAAAGTACATATAATATAATATTT [XGTACX_site7902]”, the “gcPBM binding intensity (ln)” value came out at 11.5 ± 1. “TTTTCATTTGAAAGTCGTACAAGTTCGAAAAAAGGA [XGTACX_site6840]”: the “gcPBM binding intensity (ln)” value was found to be 11.6 ± 1.2.

Take “TATGATTTTAATGAAACACACAATTTTATGTTAATA [CACACA_site311]”: the “gcPBM binding intensity (ln)” value came to 9.82 ± 0.11. Then “TAATTTATAAATAATTGTACATAGTTTATTTAGATT [XGTACX_site4599]”, with 10.9 ± 0.43; and “GTACAGATGTAGTATGCATGTAATTATATATAAATT [TGCATGCA_site292]”, with 11.1 ± 0.47.
